# Experimental data: PubChem BioAssay AID1159580 (chemical genetic matrix, 2015)
# Hit rate of the full screen: of about 5,500 compounds, about 2,000 (36%) were called active. Another 18% or so got no clear call; they are omitted. Some of the results follow. Values without a mark were called inactive. Cut-off read from the data, not from the text of the source: active = normalized growth mostly below about 0.91 (no sharp cut-off); inconclusive = no clear call, values can overlap the other calls; inactive = mostly above about 0.92.
# Assay: chemical genetic growth profiling, strain panel (AID 1159580);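 note: tested at 20 µM; growth read once vehicle control cultures reached saturation at 30 °C; 1 = growth at the plate median or of vehicle wells; lower values mean less growth of the strain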
# Settings: growth OD
# [1] = S. cerevisiae deletion strains, locus YAL040C, strain CLN3, hits give low values
# [2] = S. cerevisiae deletion strains, locus YER002W, strain NOP16, hits give low values
# [3] = S. cerevisiae deletion strains, locus YGR078C, strain PAC10, hits give low values
# [4] = S. cerevisiae deletion strains, locus YMR307W, strain GAS1, hits give low values
# [5] = S. cerevisiae deletion strains, locus YNL153C, strain GIM3, hits give low values
# [6] = S. cerevisiae deletion strains, locus YNL175C, strain NOP13, hits give low values
# [7] = S. cerevisiae deletion strains, locus YNL197C, strain WHI3, hits give low values
# [8] = S. cerevisiae deletion strains, locus YNL224C, strain SQS1, hits give low values
# [9] = S. cerevisiae deletion strains, locus YOR083W, strain WHI5 (second series), hits give low values
# [10] = S. cerevisiae deletion strains, locus YPL055C, strain LGE1, hits give low values
# [11] = S. cerevisiae deletion strains, locus YPL241C, strain CIN2, hits give low values
# [12] = S. cerevisiae deletion strains, locus YAL013W, strain DEP1, hits give low values
# [13] = S. cerevisiae deletion strains, locus YMR263W, strain SAP30, hits give low values
# [14] = S. cerevisiae deletion strains, locus YBR229C, strain ROT2, hits give low values
# [15] = S. cerevisiae deletion strains, locus YDL101C, strain DUN1, hits give low values
# [16] = S. cerevisiae deletion strains, locus YDR150W, strain NUM1, hits give low values
# [17] = S. cerevisiae deletion strains, locus YEL061C, strain CIN8, hits give low values
# [18] = S. cerevisiae deletion strains, locus YHR030C, strain SLT2, hits give low values
# [19] = S. cerevisiae deletion strains, locus YJR043C, strain POL32, hits give low values
# [20] = S. cerevisiae deletion strains, locus YJR075W, strain HOC1, hits give low values
# [21] = S. cerevisiae deletion strains, locus YLR039C, strain RIC1, hits give low values
# [22] = S. cerevisiae deletion strains, locus YLR262C, strain YPT6, hits give low values
# [23] = S. cerevisiae deletion strains, locus YNL322C, strain KRE1, hits give low values
# [24] = S. cerevisiae deletion strains, locus YHR079C, strain IRE1, hits give low values
# [25] = S. cerevisiae deletion strains, locus YJL095W, strain BCK1, hits give low values
# [26] = S. cerevisiae deletion strains, locus YJR066W, strain TOR1, hits give low values
# [27] = S. cerevisiae deletion strains, locus YLR113W, strain HOG1, hits give low values
# [28] = S. cerevisiae deletion strains, locus YNL183C, strain NPR1, hits give low values
# [29] = S. cerevisiae deletion strains, locus YOR231W, strain MKK1, hits give low values
# [30] = S. cerevisiae deletion strains, locus YPL256C, strain CLN2, hits give low values
compound,measurement,setting,value
c1ccc2cc(CC3=NCCN3)ccc2c1,normalized growth,[1],1.01
same,normalized growth,"S. cerevisiae deletion strains, locus YCL061C, strain MRC1 (second series), hits give low values",1
same,normalized growth,"S. cerevisiae deletion strains, locus YDR363W, strain ESC2, hits give low values",1.02
same,normalized growth,[2],0.998
same,normalized growth,[3],1.01
same,normalized growth,[4],1
same,normalized growth,"S. cerevisiae deletion strains, locus YNL128W, strain TEP1, hits give low values",1
same,normalized growth,[5],0.982
same,normalized growth,[6],1.01
same,normalized growth,[7],1.02
same,normalized growth,[8],1.01
same,normalized growth,[9],1
same,normalized growth,[10],1.01
same,normalized growth,[11],0.996
Nc1nc(Cl)nc2c1ncn2[C@@H]1O[C@H](CO)[C@H](O)C1O (stereo partly specified),normalized growth,[12],1.01
same,normalized growth,[1],1.02
same,normalized growth,[2],0.991
same,normalized growth,[3],1.01
same,normalized growth,[13],1.01
same,normalized growth,[4],1
same,normalized growth,[5],1.04
same,normalized growth,[6],0.996
same,normalized growth,[7],0.979
same,normalized growth,[8],1
same,normalized growth,[9],1.02
FC(F)(F)Oc1ccc(-c2noc(CSc3ccc(Br)cc3)n2)cc1,normalized growth,[12],1.02
same,normalized growth,[14],1.01
same,normalized growth,[15],0.967
same,normalized growth,"S. cerevisiae deletion strains, locus YDL134C, strain PPH21, hits give low values",0.999
same,normalized growth,[16],1
same,normalized growth,[17],0.974
same,normalized growth,[3],1
same,normalized growth,[18],0.69 (active)
same,normalized growth,"S. cerevisiae deletion strains, locus YHR087W, strain rtc3, hits give low values",1.01
same,normalized growth,[19],0.992
same,normalized growth,[20],0.978
same,normalized growth,"S. cerevisiae deletion strains, locus YKL190W, strain CNB1, hits give low values",0.989
same,normalized growth,[21],1.05
same,normalized growth,"S. cerevisiae deletion strains, locus YLR058C, strain SHM2 (second series), hits give low values",0.997
same,normalized growth,"S. cerevisiae deletion strains, locus YLR085C, strain ARP6, hits give low values",0.905
same,normalized growth,[22],1
same,normalized growth,"S. cerevisiae deletion strains, locus YML094W, strain GIM5, hits give low values",0.99
same,normalized growth,"S. cerevisiae deletion strains, locus YMR219W, strain ESC1, hits give low values",1
same,normalized growth,[13],0.997
same,normalized growth,[4],0.75
same,normalized growth,[5],1
same,normalized growth,"S. cerevisiae deletion strains, locus YNL298W, strain CLA4 (second series), hits give low values",0.969
same,normalized growth,[23],0.996
same,normalized growth,"S. cerevisiae deletion strains, locus YNR030W, strain Alg12, hits give low values",0.958
same,normalized growth,[10],1.04
same,normalized growth,[11],0.966
same,normalized growth,"S. cerevisiae deletion strains, locus YPR135W, strain CTF4, hits give low values",1.1
same,normalized growth,"S. cerevisiae strains, strain wild type, hits give low values",0.985
CC(=O)OCC1=C(C(=O)O)N2C(=O)[C@@H](N)C2SC1 (stereo partly specified),normalized growth,[18],1.06
same,normalized growth,[24],1.07
same,normalized growth,[25],1.07
same,normalized growth,[26],0.976
same,normalized growth,[27],1.05
same,normalized growth,[28],0.983
same,normalized growth,[29],1.07
same,normalized growth,[30],1.07
C[C@H]1CC2C3CCC4=CC(=O)C=C[C@]4(C)[C@@]3(F)[C@@H](O)C[C@]2(C)[C@@]1(O)C(=O)COP(=O)(O)O (stereo partly specified),normalized growth,[18],1.07
same,normalized growth,[24],1.08
same,normalized growth,[25],1.03
same,normalized growth,[26],0.971
same,normalized growth,[27],1.03
same,normalized growth,[28],0.983
same,normalized growth,[29],1.08
same,normalized growth,[30],1.09
O=C(O)C1C(O)CCC2CN3CCc4c([nH]c5ccccc45)C3CC21 (stereo unspecified),normalized growth,[12],1.03
same,normalized growth,"S. cerevisiae deletion strains, locus YBR021W, strain FUR4, hits give low values",0.972
same,normalized growth,[14],1
same,normalized growth,"S. cerevisiae deletion strains, locus YCL029C, strain bik1, hits give low values",1.03
same,normalized growth,"S. cerevisiae deletion strains, locus YDL035C, strain GPR1, hits give low values",1
same,normalized growth,"S. cerevisiae deletion strains, locus YDL074C, strain BRE1, hits give low values",1.02
same,normalized growth,[15],1.02
same,normalized growth,"S. cerevisiae deletion strains, locus YDL185W, strain tfp1, hits give low values",1.01
same,normalized growth,"S. cerevisiae deletion strains, locus YDL192W, strain arf1, hits give low values",1
same,normalized growth,"S. cerevisiae deletion strains, locus YDR101C, strain arx1, hits give low values",1.01
same,normalized growth,[16],1.01
same,normalized growth,"S. cerevisiae deletion strains, locus YDR162C, strain NBP2, hits give low values",1.03
same,normalized growth,"S. cerevisiae deletion strains, locus YDR318W, strain mcm21, hits give low values",1
same,normalized growth,"S. cerevisiae deletion strains, locus YDR388W, hits give low values",1.01
same,normalized growth,"S. cerevisiae deletion strains, locus YDR502C, strain sam2, hits give low values",1.02
same,normalized growth,[17],1.01
same,normalized growth,"S. cerevisiae deletion strains, locus YER110C, hits give low values",1.02
same,normalized growth,"S. cerevisiae deletion strains, locus YER155C, strain BEM2, hits give low values",1.02
same,normalized growth,"S. cerevisiae deletion strains, locus YER167W, strain BCK2, hits give low values",1.02
same,normalized growth,"S. cerevisiae deletion strains, locus YGL078C, strain dbp3, hits give low values",1.01
same,normalized growth,"S. cerevisiae deletion strains, locus YGL086W, strain mad1, hits give low values",1.02
same,normalized growth,"S. cerevisiae deletion strains, locus YGL248W, strain PDE1, hits give low values",1.01
same,normalized growth,"S. cerevisiae deletion strains, locus YGR135W, strain pre9, hits give low values",0.996
same,normalized growth,"S. cerevisiae deletion strains, locus YGR252W, strain gcn5, hits give low values",0.951
same,normalized growth,[18],1.01
same,normalized growth,"S. cerevisiae deletion strains, locus YHR079C, strain IRE1 (second series), hits give low values",1.01
same,normalized growth,"S. cerevisiae deletion strains, locus YHR094C, strain hxt1, hits give low values",1.02
same,normalized growth,"S. cerevisiae deletion strains, locus YHR129C, strain ARP1, hits give low values",1.01
same,normalized growth,"S. cerevisiae deletion strains, locus YHR200W, strain rpn10, hits give low values",1.02
same,normalized growth,"S. cerevisiae deletion strains, locus YIL066C, strain RNR3, hits give low values",1.01
same,normalized growth,"S. cerevisiae deletion strains, locus YIL073C, strain SPO22, hits give low values",0.988
same,normalized growth,"S. cerevisiae deletion strains, locus YIL125W, strain kgd1, hits give low values",1.01
same,normalized growth,"S. cerevisiae deletion strains, locus YIR030C, strain dcg1, hits give low values",1.01
same,normalized growth,[25],1.03
same,normalized growth,"S. cerevisiae deletion strains, locus YJL134W, strain LCB3, hits give low values",1.02
same,normalized growth,"S. cerevisiae deletion strains, locus YJL168C, strain set2, hits give low values",1.01
same,normalized growth,"S. cerevisiae deletion strains, locus YJL187C, strain SWE1 (second series), hits give low values",1.01
same,normalized growth,[19],1.02
same,normalized growth,[20],1.04
same,normalized growth,"S. cerevisiae deletion strains, locus YKL009W, strain mrt4, hits give low values",1.03
same,normalized growth,"S. cerevisiae deletion strains, locus YKL068W, hits give low values",1.01
same,normalized growth,"S. cerevisiae deletion strains, locus YKL085W, strain MDH1 (second series), hits give low values",0.998
same,normalized growth,"S. cerevisiae deletion strains, locus YKL085W, strain MDH1, hits give low values",0.998
same,normalized growth,"S. cerevisiae deletion strains, locus YKR001C, strain vps1, hits give low values",1.01
same,normalized growth,[21],1.06
same,normalized growth,"S. cerevisiae deletion strains, locus YLR058C, strain SHM2, hits give low values",1.01
same,normalized growth,"S. cerevisiae deletion strains, locus YLR102C, strain apc9, hits give low values",1.02
same,normalized growth,[22],1.06
same,normalized growth,"S. cerevisiae deletion strains, locus YLR268W, strain sec22, hits give low values",1.03
same,normalized growth,"S. cerevisiae deletion strains, locus YLR330W, strain CHS5, hits give low values",1.01
same,normalized growth,"S. cerevisiae deletion strains, locus YLR342W, strain FKS1 (second series), hits give low values",1.05
same,normalized growth,"S. cerevisiae deletion strains, locus YLR371W, strain rom2, hits give low values",1.02
same,normalized growth,"S. cerevisiae deletion strains, locus YLR418C, strain cdc73, hits give low values",0.986
same,normalized growth,"S. cerevisiae deletion strains, locus YML016C, strain PPZ1, hits give low values",1.01
same,normalized growth,"S. cerevisiae deletion strains, locus YML032C, strain rad52, hits give low values",1.01
same,normalized growth,"S. cerevisiae deletion strains, locus YML124C, strain tub3, hits give low values",1.01
same,normalized growth,"S. cerevisiae deletion strains, locus YMR078C, strain ctf18, hits give low values",1.01
same,normalized growth,"S. cerevisiae deletion strains, locus YMR223W, strain ubp8, hits give low values",0.988
same,normalized growth,[13],1.03
same,normalized growth,[4],1.02
same,normalized growth,"S. cerevisiae deletion strains, locus YNL067W, strain RPL9B, hits give low values",1.03
same,normalized growth,"S. cerevisiae deletion strains, locus YNL233W, strain BNI4, hits give low values",1.02
same,normalized growth,"S. cerevisiae deletion strains, locus YNL250W, strain rad50, hits give low values",1.02
same,normalized growth,"S. cerevisiae deletion strains, locus YNL271C, strain bni1, hits give low values",1.01
same,normalized growth,"S. cerevisiae deletion strains, locus YNL298W, strain CLA4, hits give low values",1.02
same,normalized growth,"S. cerevisiae deletion strains, locus YNL307C, strain MCK1, hits give low values",1.02
same,normalized growth,[23],1.01
same,normalized growth,"S. cerevisiae deletion strains, locus YNR052C, strain pop2, hits give low values",1
same,normalized growth,"S. cerevisiae deletion strains, locus YOL012C, strain htz1",1.58
same,normalized growth,"S. cerevisiae deletion strains, locus YOL147C, strain pex11, hits give low values",1.02
same,normalized growth,"S. cerevisiae deletion strains, locus YOR061W, strain CKA2, hits give low values",1.01
same,normalized growth,"S. cerevisiae deletion strains, locus YOR069W, strain VPS5, hits give low values",1.01
same,normalized growth,"S. cerevisiae deletion strains, locus YOR136W, strain idh2, hits give low values",1.02
same,normalized growth,"S. cerevisiae deletion strains, locus YOR144C, strain elg1, hits give low values",1.01
same,normalized growth,"S. cerevisiae deletion strains, locus YOR184W, strain ser1, hits give low values",1.03
same,normalized growth,"S. cerevisiae deletion strains, locus YOR316C, strain cot1, hits give low values",1.02
same,normalized growth,[10],1.03
same,normalized growth,"S. cerevisiae deletion strains, locus YPR119W, strain clb2, hits give low values",1.01
same,normalized growth,"S. cerevisiae deletion strains, locus YPR141C, strain kar3, hits give low values",1.01
same,normalized growth,"S. cerevisiae deletion strains, locus YPR163C, strain tif3, hits give low values",1.01
same,normalized growth,"S. cerevisiae deletion strains, locus YPR167C, strain met16, hits give low values",0.999
same,normalized growth,"S. cerevisiae deletion strains, strain wtn01, hits give low values",1.02
